Bioassay records deposited in PubChem by National Center for Advancing Translational Sciences (NCATS).
Sampled rows, rich in hits. Any-hit rate of the full collection: about 11%.
ALDH1A1 inh = ALDH1A1 (human) enzyme inhibition | Purified ALDH1A1, NADH fluorescence, propionaldehyde substrate | AID 1030 | P00352 | Potency, µM (titrated, usually from 75.3 µM), for the others: at the top dose activity, negative = inhibition, most hits filed as inhibitors | hit rate 7.3% among 220,000;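 further: potency means the concentration at half of the fitted maximal effect; plate controls were no enzyme wells and a reference inhibitor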
HPGD block = blocks human HPGD enzyme activity; hit rate 4.3% among 150,000; P15428; Potency, µM, for the others: top-dose activity change, negative = inhibition, hits mostly inhibitors; purified HPGD, NADH fluorescence kinetic, PGE2 substrate; AID 894; further: potency means the concentration at half of the fitted maximal effect
Target sequence (P15428 whole entry, looked up): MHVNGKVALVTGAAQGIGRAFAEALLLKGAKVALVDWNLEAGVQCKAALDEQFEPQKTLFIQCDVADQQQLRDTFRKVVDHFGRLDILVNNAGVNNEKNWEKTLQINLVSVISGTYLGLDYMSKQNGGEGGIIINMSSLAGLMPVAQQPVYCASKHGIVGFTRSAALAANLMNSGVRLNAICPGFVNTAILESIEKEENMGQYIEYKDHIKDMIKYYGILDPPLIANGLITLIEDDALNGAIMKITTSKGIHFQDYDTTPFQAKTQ
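NADH formation kinetics: reaction with 30 uM PGE2 and 1 mM NAD+ (final), 20 nM enzyme, Tris-HCl pH 8 with Tween 20, after 15 min compound preincubation at room temperature. Fluorescence change, last versus first of five reads.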
PNC inhibitor = blocks assembly of the perinucleolar compartment; PC3M PTB-GFP, PNC prevalence imaging, 16 h; stronger effect = lower value; AID 2417; activity change (PNC), negative = inhibition, % at 10 µM; hit rate 3.1% among 140,000;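 active means readout at or below -70, meaning at least 70% loss of cells showing the perinucleolar compartment, a nuclear body marking cancer cells; inconclusive means readout between -30 and a set limit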;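 further: plate controls were DMSO wells for no effect and camptothecin positive control wells for full effect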
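Compounds are pinned in duplicate onto adhered PC3M cells stably expressing GFP-tagged PTB and incubated 16 h at 37 C. Cells are then fixed, nuclei stained with Hoechst, and PNC-positive cells counted.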
IMPase cell inh = membrane-permeable compound that blocks inositol monophosphatase. CHO-M1 cells, IP1 accumulation, HTRF TR-FRET ratio. P97697. 120,000 tested, under 10 active. inhibition (IP1 accumulation), % at 46.1 µM; active means well fitted curve in the direction sought with a large enough effect in the signal ratio, not every such curve was filed as active; inconclusive means small, poorly fitted or top-dose-only effect, or a change in a side signal; inactive means no such curve, though single readings can be large or run the other way; the % refers to the signal ratio;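 further: cells stimulated with carbachol in lithium chloride buffer; plate controls were DMSO basal wells for no effect and reference inhibitor wells for full effect; higher means more IMPase inhibition seen as more IP1 and lower FRET ratio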
Target sequence (P97697 whole entry, looked up): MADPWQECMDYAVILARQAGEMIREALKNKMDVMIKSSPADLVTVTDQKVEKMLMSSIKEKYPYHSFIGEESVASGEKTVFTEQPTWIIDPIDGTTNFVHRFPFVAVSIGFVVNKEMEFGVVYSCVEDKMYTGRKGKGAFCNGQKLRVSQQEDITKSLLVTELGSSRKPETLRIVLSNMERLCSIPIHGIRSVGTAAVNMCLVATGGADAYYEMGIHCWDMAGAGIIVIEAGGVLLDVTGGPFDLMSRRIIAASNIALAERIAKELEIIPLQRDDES
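Carbachol-driven Gq signalling in CHO-M1 cells (2000/well) generates IP1. Compounds that block IMPase raise IP1 and so reduce the FRET signal from Eu-anti-IP1 and d2-IP1 after a 10 min room-temperature lysis.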
IMPase Li cell = IMPase inhibition in cells with lithium potentiation. CHO-M1 cells, IP1 TR-FRET (IP-One), carbachol + lithium. Potency, µM (highest dose often 59.4 µM), for the others: at the highest dose activity, negative = IMPase inhibition, actives largely listed as inhibitors. hit rate 0.35% among 210,000; active means well fitted curve in the direction sought with a large enough effect; inconclusive means small, poorly fitted or top-dose-only effect, or another doubt; inactive means no such curve, though single readings can be large; an effect the other way counts as inactive or inconclusive;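 further: IP1 builds up when IMPase is blocked and the TR-FRET signal falls; potency means the concentration at half of the fitted maximal effect; plate controls were basal vehicle for no effect and high inhibitor control for full effect; nearly all actives have a fitted effect of over 50% in size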
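Concentration–response in CHO-M1 cells, lithium-potentiated; 30 min at 37C. IP1 detected by competitive TR-FRET after 10 min lysis at RT. Hill-fitted AC50.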
NPSR antag = blocks cAMP signaling of the human neuropeptide S receptor. hit rate 1% among 220,000. Potency, µM (top dose mostly 38.3 µM), without a hit: at the highest dose activity change, negative = inhibition, usual class: inhibitors. CHO-NPSR cells, cAMP TR-FRET, antagonist mode; active means well fitted curve in the direction sought with a large enough effect; inconclusive means small, poorly fitted or top-dose-only effect, or another doubt; inactive means no such curve, though single readings can be large; an effect the other way counts as inactive or inconclusive; further: potency means the concentration at half of the fitted maximal effect; nearly all actives have a fitted effect of over 50% in size
* = called active by the depositor; ? = inconclusive; . = no result shown; ! = not active in a repeat; [ ] = dose if it differs, or a comment. Unless noted, the call rests on the fitted dose curve; in most records, active means well fitted inhibition curve with a large enough effect (not every such curve was filed as active); inconclusive means small, poorly fitted or top-dose-only effect, or another doubt; inactive means no such curve, though single readings can be large or run the other way. Unless noted, on the % scale 0 is the no-effect control and ±100 the full control effect.

SMILES | ALDH1A1 inh | HPGD block | PNC inhibitor | IMPase cell inh | IMPase Li cell | NPSR antag
CCc1cccc2c1NC(=O)C2(O)CC(=O)c1cccs1 (centres undefined) | 14µM* | . | . | . | -3% | 11%
COc1cc(CC(=O)O)ccc1O | 25µM*! | 7% | . | 2 | 20% | -6%[46.1 µM]
O=C(NCc1ccccc1)c1cccc(COc2cc(Cl)ccc2Cl)c1 | 18% | -15% | ? | 17 | 26% | -45%
COc1ccc(N=C2S/C(=C\c3cc(C)n(C)c3C)C(=O)N2C)cc1 | ? | -6% | 16 | 5 | 7%[38.3 µM] | ?
CCn1c(SCc2nc3scc(-c4ccccc4)c3c(=O)[nH]2)nnc1-c1cccs1 | ? | -18% | -3 | -3 | 25% | -5%
CCOC(=O)c1ccc(NC(=S)Nc2ccccc2)cc1 | ? | -13% | -30 | . | -7% | 10%
C1=C(c2ccccc2)CCN(c2nc3ccccc3n3cnnc23)C1 | 28µM* | 14µM* | 6 | 0 | 11%[38.3 µM] | -17%[46.1 µM]
O=C1S/C(=C\C=C\c2ccco2)C(=O)N1c1ccc(O)cc1 | 18µM* | -13% | -29 | 7 | 17% | -14%
O=[N+]([O-])c1ccc(S(=O)(=O)CC(CN2CCCCC2)N2CCCCC2)cc1 (centres undefined) | 7.1µM* | . | . | . | 14% | 24%
O=S(=O)(NC1CCCC1)c1ccc(Br)s1 | 5% | 25µM* | 24 | -2 | 4%[38.3 µM] | -2%[46.1 µM]
CCCCNc1nc(C)nc2c1nc(-c1ccccc1)n2CC(C)(C)CN(C)C | ? | ? | . | . | -1% | .
c1ccc(-c2nc(NCc3cccnc3)c3ccccc3n2)cc1 | ? | -4% | 1 | 3 | 13%[38.3 µM] | -23%[46.1 µM]
COc1cc(C)c(-c2[nH]ncc2-c2csc(C)n2)c(O)c1 | 11% | -10% | ? | . | 0% | 13%
CCc1nnc(NC(=O)c2ccc(S(=O)(=O)N(CC)Cc3ccccc3)cc2)o1 | 18µM* | . | -20 | ? | . | -22%[46.1 µM]
COc1ccc(-c2cc(C(=O)Nc3cc(C)nn3-c3ccccc3)no2)cc1OC | -2% | . | . | . | -5% | -5%
Cc1ccc(S(=O)(=O)NN=C2CCC(C(C)(C)C)CC2)cc1[N+](=O)[O-] (centres undefined) | 6.3µM* | -8% | -26 | -7 | 2% | 6%
N/C(=N\OC(=O)c1ccccc1)c1ccncc1 | -3% | . | . | . | -3% | 10%
Cc1ccc(S(=O)(=O)Oc2ccccc2/C=C2/SC(=O)NC2=O)cc1 | . | . | . | . | . | 51%
C/C(=N/NC(=O)c1cccc(C)c1)c1c(O)cc(C)oc1=O | 32µM* | -25% | -100* | -6 | 11% | 0%[46.1 µM]
CCOC(=O)C1=C(C)Nc2nc(SCC(=O)OC)nn2C1c1cc(F)cc(F)c1 (centres undefined) | 5% | -12% | ? | 3[1.84 µM] | 6%[38.3 µM] | -22%[46.1 µM]
CC(C)(C)C(=O)COc1ccccc1[N+](=O)[O-] | 20µM* | . | . | . | 3% | 7%
COc1ccc(OC)c(C2C3=C(COC3=O)Nc3cc4c(cc32)OCO4)c1 (centres undefined) | ? | ? | ? | 1 | 2%[38.3 µM] | ?
O=C(COc1ccccc1Cl)N(Cc1ccco1)C1CCS(=O)(=O)C1 (centres undefined) | 24% | . | -111* | 8 | . | -2%[46.1 µM]
COc1ccccc1Nc1nc(N)nc(CSC(=S)N2CCCCC2C)n1 (centres undefined) | ? | -16% | -11 | 10 | 10% | ?
CCn1c(SCC(=O)O)nnc1-c1ccccc1 | -1% | -12% | -96* | -1 | -26%[38.3 µM] | -3%[46.1 µM]
SMILES | ALDH1A1 inh | HPGD block | PNC inhibitor | IMPase cell inh | IMPase Li cell | NPSR antag
CCOc1cc(NC(=S)NCC2CCCO2)c(OCC)cc1NC(=O)CC(C)C (centres undefined) | ? | . | . | . | 1% | 25%
O=c1cc(CSc2ccccc2)[nH]c(=S)[nH]1 | 28µM* | -11% | -25 | 0 | -1%[38.3 µM] | -17%[46.1 µM]
COc1ccc(C(=O)N/N=C/c2ccc(OC)c(CN3CCN(c4ccc(F)cc4)CC3)c2)cc1 | ? | -27% | -10 | . | 13% | -9%
COc1ccc(C2C(C(=O)N3CCCC3)c3cc(OC)c(OC)cc3C(=O)N2C)cc1 (centres undefined) | 4% | -4% | 4 | 2 | 31%[38.3 µM] | -11%[46.1 µM]
COc1ccccc1C(=O)N/C(=C/c1cccc([N+](=O)[O-])c1)C(=O)Nc1cccc(C(=O)O)c1 | -7% | . | . | . | -3% | -16%
Cc1ccc(S(=O)(=O)NCCSc2ncccn2)cc1 | 14% | . | . | . | 19% | -12%
COc1cccc(C(=O)N2CCN(Cc3ccccc3C(F)(F)F)CC2)c1 | ? | 2% | 6 | 5 | 1%[38.3 µM] | ?
COc1ccc(Cc2noc(CN3CCN(c4ccc(Cl)cn4)CC3)n2)cc1OC | -1% | . | . | . | 19% | 7%
COCCN=C1NN=C(c2ccc(C)c([N+](=O)[O-])c2)CS1 | ? | . | . | . | 8% | 8%
Oc1ccc(N=Nc2cccc(C(F)(F)F)c2)cc1C=Nc1ccc(N2CCOCC2)cc1 | ? | ? | 41 | . | -1% | 7.9µM*
CCCN1CCC(=NNc2ccc(S(=O)(=O)N(CC)CC)cc2[N+](=O)[O-])CC1 | 0% | . | . | . | 14% | -13%
N#Cc1c(-c2ccccc2)nc(SCC(=O)Nc2ccccc2F)[nH]c1=O | ? | 16µM* | 48 | . | 10µM* | -26%
O=C(C1CCN(S(=O)(=O)c2cccc([N+](=O)[O-])c2)CC1)N1CCOCC1 | -4% | . | . | . | 6% | -14%
CC(=O)NS(=O)(=O)c1ccc(NC(=O)c2cc(-c3ccc(C)c(C)c3)nc3ccccc23)cc1 | -8% | -23% | -96* | 7 | -2%[38.3 µM] | ?
O=C(c1cnccn1)N1CCC2(CCN(Cc3ccncc3)CC2)CC1 | 0% | -11% | . | . | 13% | .
O=C(COC(=O)c1cccs1)NC12CC3CC(CC(C3)C1)C2 | ? | . | . | . | 1% | 9%
CC(C)c1ccc(C2NC(=S)NC3=C2C(=O)CC(C)(C)C3)cc1 (centres undefined) | 2µM* | -11% | 4 | 1 | 0% | -33%
O=C(CSc1nnc(CNc2ccccc2)o1)N1CCCc2ccccc21 | 8.9µM* | -5% | ? | -7 | -3%[38.3 µM] | -10%[46.1 µM]
COc1ccc(C2CC(=O)N3CN(Cc4ccco4)CSC3=C2C#N)cc1 (centres undefined) | 10µM* | 13µM* | 13 | -7 | -7%[38.3 µM] | -8%[46.1 µM]
NC(=O)CN(N=Nc1cccc([N+](=O)[O-])c1)c1cccc([N+](=O)[O-])c1 | 1.8µM* | . | . | . | 12% | -9%
CC(=O)NS(=O)(=O)c1ccc(NC(=S)NC(=O)CC(C)C)cc1 | 9% | . | . | . | 4% | 15%
CCOC(=O)C1CCCN(CC(=O)N2CCCc3c2c(=O)oc2ccc(OCc4ccccc4)cc32)C1 (centres undefined) | . | . | . | -1 | . | .
COc1ccc(C(=O)Oc2cccnc2)cc1OC | 10µM* | -10% | 28 | 5 | 10%[38.3 µM] | -3%[46.1 µM]
O=C(c1ccc(Cl)cc1)C1CCCN(Cc2cnn(-c3ccccc3)c2)C1 (centres undefined) | 1% | . | . | . | 16% | 44%
CSCCC(NS(=O)(=O)c1ccccc1F)C(=O)OCc1ccccc1Cl (centres undefined) | 16µM* | -13% | 1 | . | 2% | -29%
